HepG2 viability: qHTS for Inhibitors of TGF-b: Cytotox Counterscreen; HepG2 CAGA-GFP viability, ATP luminescence, 18 h; Potency, µM (series often up to 46.1 µM), for the others: top-dose activity change, negative = cytotoxicity, usual class: cytotoxic; actives 0.76% (n = 410,000); note: potency is the fitted concentration of half-maximal effect
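CellTiter-Glo luminescence gave cytotoxicity after 18 hours at 37 degrees C. The cells were HepG2 CAGA-GFP in 1% FBS DMEM, stimulated with 500 pg/mL TGF-beta after compound addition. %Activity was normalised to no-cell wells (complete cell-killing) and DMSO (no toxicity), and curves were fitted and classified.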
uPA generation: qHTS for Inhibitors of Cell Surface uPA Generation; actives 0.31% (n = 330,000); AID 540303, 2011; cell surface uPA generation assay, qHTS; Potency, µM (titrated, usually from 38.3 µM), for inactives: top-dose activity change, negative = inhibition, most hits filed as inhibitors; active = well fitted inhibition curve with a large enough effect; inconclusive = small, poorly fitted or top-dose-only effect; inactive = no such curve, though single readings can be large or run the other way; tested in mouse RAW 264.7 cells; note: potency is the fitted concentration of half-maximal effect; % is set by controls: 0 for no effect and ±100 for the full control effect; nearly all actives have a fitted effect of over 55% in size
ATXN2 expr inh: Primary qHTS for Inhibitors of ATXN expression; HEK-293 ATXN2-luciferase reporter, luminescence, 24 h; Potency, µM (top dose mostly 57 µM), inactives show at the highest dose activity change, negative = inhibition, actives largely listed as inhibitors; actives 0.72% (n = 360,000); note: potency is the fitted concentration of half-maximal effect; % is set by controls: 0 for no effect and ±100 for the full control effect; nearly all actives have a fitted effect of over 55% in size
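qHTS (up to 57 uM final) was run with 24 h compound exposure of reporter cells at 37 °C. Each well was multiplexed: SteadyGlo luminescence measured ATXN2-luciferase expression after a fluorogenic Gly-Phe-AFC viability readout (25 uM final).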
Giardia killer: Small Molecules that selectively kill Giardia lamblia: qHTS; Giardia lamblia trophozoite viability; AID 540267, 2011; actives 0.15% (n = 340,000); activity change, % at 7.66 µM, hits read low; in the data active = activity change below about -80%; inconclusive = between about -30% and that limit;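 note: parasites exposed to compound for two days anaerobically before the ATP read; % is set by controls: 0 for no effect and ±100 for the full control effect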
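ATP-content bioluminescence gauges trophozoite survival. Cells (100/well) receive compound and incubate anaerobically for 48 hrs at 37 deg C; detection reagent follows for 15-30 min at room temperature.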
TGFb inhibitor: qHTS for Inhibitors of TGF-b; HepG2 CAGA-GFP TGF-b/SMAD3 reporter, GFP fluorescence, 18 h; TGF-beta stimulated, 500 pg/mL final; Potency, µM (series often up to 46.1 µM), for the others: top-dose activity, negative = inhibition, most hits filed as inhibitors; actives 1.2% (n = 410,000); AID 588855, 2011; note: potency is the fitted concentration of half-maximal effect; % is set by controls: 0 for no effect and ±100 for the full control effect; nearly all actives have a fitted effect of over 65% in size
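Inhibition was scored as loss of TGF-beta-induced (500 pg/mL final, 18 hours, 37 degrees C) GFP in HEPG2 cells carrying a CAGA-GFP reporter, in DMEM with 1% FBS. Well GFP was summed per cell; Activity was normalised to unstimulated and stimulated DMSO wells, then concentration-response fitting.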
ATXN viability: Viability Counterscreen for Primary qHTS for Inhibitors of ATXN expression; S2 cells (HEK-293 line with an ATXN2-luciferase reporter) viability, CellTiter-Fluor protease fluorescence, 24 h; Potency, µM (highest dose often 56.7 µM), most hits filed as cytotoxic; actives 0.49% (n = 400,000); note: potency is the fitted concentration of half-maximal effect; nearly all actives have a fitted effect of over 40% in size
* hit, by the source's call; i = inactive; u = inconclusive; x = not tested or not shown; ! = not active in a repeat. This is a sample that favours compounds with a hit; in the whole collection about 2.6% have one here. Unless noted, calls come from the whole dose curve; as a rule, active = well fitted curve in the direction sought with a large enough effect; inconclusive = small, poorly fitted or top-dose-only effect, or another doubt; inactive = no such curve, though single readings can be large; an effect the other way counts as inactive or inconclusive.

SMILES	HepG2 viability	uPA generation	ATXN2 expr inh	Giardia killer	TGFb inhibitor	ATXN viability
CC(=O)C(=Nc1ccc(Cl)cc1Cl)NNc1cccc(Cl)c1	-47%	6%	-25%	-13	22µM*	i
O=C(C[n+]1cccc(Br)c1)c1ccc(Br)cc1	-53%	x	x	x	u	x
Cc1ccc(NC(=S)N=Nc2c(O)[nH]c3ccccc23)cc1	-39%	-6%	u	-26	4µM*	u
CCNC1=C(Cl)C(=O)c2ccccc2C1=O	13µM*	-12%	-23%	-6	u	i
O=C(Cc1ccc2c(c1)OCCO2)N/N=C/c1ccco1	-13%	2%	x	-12	4%	i
COc1ccccc1CNc1nc(Nc2cccc(-c3cnco3)c2)c2sccc2n1	-72%	x	0%	x	u	20µM*
CC(C)(C)n1ncc2c(=O)n(Cc3ccc(SC(F)(F)F)cc3)cnc21	-32%	x	x	x	16µM*	x
CCOC(=O)[C@H](CCc1ccccc1)N[C@H]1CCc2ccccc2N(CC(=O)O)C1=O	12%	11%	24µM*!	7	9%	35µM*!
Cn1c2c(c3cnc4cc(Cl)ccc4c31)CNCC2	-37%	x	x	-3	0%	x
Cc1ccc(S(=O)(=O)CC(c2ccccc2)N2CCCCC2)cc1 (stereo not drawn)	5%	3%	-17%	4	0%	i
CCCOc1ccc(CN2C(=O)C(=O)c3cccc(C)c32)cc1	-74%	x	x	x	16µM*	x
COc1ccc(C[C@H]2CN3C(=NC[C@@H]3Cc3ccccc3)N2CCNC(=O)CCC2CCCCC2)cc1	-117%	-26%	u	25	u	22µM*
Cc1cc(NC(=O)CCCS(=O)(=O)c2nc(-c3cccs3)cc(C(F)(F)F)n2)no1	-106%	-9%	u	4	14µM*	28µM*
C#C[C@]1(O)CC[C@H]2[C@@H]3CCc4cc(OC5CCCC5)ccc4[C@H]3CC[C@@]21C	-1%	-22%	u	-16	9%	32µM*
Cc1cc(C(=O)c2ccc(C(C)(C)C)cc2)c(NC(=O)CCl)s1	-102%	-10%	u	-10	16µM*	u
COc1cc(-c2cccc(Cl)c2)cc2c1OCCN(C(=O)CCn1ccc(C)n1)C2	x	x	x	x	x	i
CN(C)S(=O)(=O)c1ccc(S(=O)(=O)Nc2ccc3c(c2)oc2ccccc23)cc1	-34%	8%	-5%	11	11µM*	i
CC(C)C[C@H]1CN=C(Nc2ccccc2)N1CCCC1CCCCC1	-22%	-26%	25µM*	-6	-26%	x
Cc1ccccc1OCC(=O)N/N=C/c1ccncc1	2%	-3%	0%	14	8%	i
Cc1cccc(-c2nc3scc(CCNS(=O)(=O)c4ccc(F)cc4C)n3n2)c1	-33%	x	x	x	11µM*	x
O=C(C1=C(c2ccccc2)C(=O)c2ccccc2C1=O)c1ccccc1	10µM*	u	u	u	5.6µM*	x
O=C(C[n+]1ccccc1Cl)c1ccc(F)cc1	-34%	x	x	x	-5%	x
CCc1ccc2c(c1)C1(NN=C(c3ccc(C)cc3)S1)C(=O)N2 (stereo not drawn)	-95%	-8%	u	0	16µM*	u
C[C@@H](N)C(=O)N[C@H]1CCC2C3CC=C4C[C@@H](O)CC[C@]4(C)C3CC[C@@]21C (stereo partly drawn)	-13%	-1%	1%	9	25%	i
ClC(Cl)(Cl)c1nc2ccccc2n2nncc12	20µM*	-13%	13µM*	2	16µM*	u
SMILES	HepG2 viability	uPA generation	ATXN2 expr inh	Giardia killer	TGFb inhibitor	ATXN viability
O=C(Nc1cccc(O)c1)c1ccc([N+](=O)[O-])cc1Cl	1%	-16%	53%	-1	1%	i
O=C(COC(=O)c1ncc(Cl)c(Cl)c1Cl)Nc1ccc(Cl)cn1	1.4µM*	1%	-7%	-3	-11%	i
C=CCN1CC[C@@H](O)C(=C)S1(=O)=O	-11%	x	x	x	-7%	x
COc1cc2c(C(=O)N3CCN(c4cccc(C(F)(F)F)c4)CC3)cn(CC(C)C)c(=O)c2cc1OC	-27%	x	u	x	11µM*	u
Cc1ncsc1C(=O)N1N=C2/C(=C/c3ccccc3)CCCC2C1c1ccccc1 (stereo not drawn)	-27%	-1%	3%	-8	u	u
ON=C1c2cc(OCCN3CCCCC3)ccc2-c2ccc(OCCN3CCCCC3)cc21	-53%	-7%	u	-2	u	u
O=[N+]([O-])c1ccc(Sc2ccncn2)c([N+](=O)[O-])c1	10µM*	x	x	x	11µM*	x
COc1cc(=O)n2c(c1C(=O)NC(C)c1ccco1)CCN(Cc1ccccc1Cl)CC2 (stereo not drawn)	x	x	x	x	x	i
C=N[C@H](C(=O)N[C@@H]1C(=O)N2[C@@H]1SC(C)(C)[C@@H]2C(=O)O)c1ccccc1	x	x	x	x	x	i
COc1ccccc1N(Cc1ccccc1)S(=O)(=O)c1cccc(C(=O)O)c1	8%	12%	-10%	u	-10%	i
COc1cccc(Nc2sc(C(=O)c3ccc(Cl)cc3)c(N)c2C(=O)NCc2ccc(C)cc2)c1	-27%	x	x	x	13µM*	x
CN(C)c1ccc(/C=C/c2cc[n+](C)c3ccc4ccccc4c23)cc1	-92%	x	x	x	2µM*	x
O=C(Cn1nc(C(F)(F)F)c2c1CCCC2)Nc1cccc(Cl)c1	-71%	x	u	x	11µM*	u
CC(=NNC(=O)c1ccncc1)c1ccccc1O	-13%	-15%	u	-3	0%	i
O=c1c2c(nc3c(-c4ccccc4)c[nH]n13)CCC2	-20%	-8%	-20%	14	-36%	i
Fc1ccc(Nc2nc(N3CCOCC3)c3ccccc3n2)cc1	-38%	13%	-19%	41	u	i
Cc1cccc(CN2CCC(C(=O)Nc3ccc(Oc4cccnc4)cc3)CC2)c1	11µM*	-19%	-4%	-5	u	i

Source: PubChem BioAssay
